# Biological target: Focal adhesion kinase 1 (Homo sapiens) (UniProt Q05397)
# Experiment: small-molecule microarray binders of FAK, primary screen, biochemical, 635/667 nm fluorescence, BSA, DTT (AID 1130);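 note: composite of spot emission at 667 nm and signal to noise over triplicate slides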
# Details: PTK2 binding, 635 nm fluorescence, higher = more signal
# Chain of Focal adhesion kinase 1 (Homo sapiens) (Q05397 whole entry, looked up): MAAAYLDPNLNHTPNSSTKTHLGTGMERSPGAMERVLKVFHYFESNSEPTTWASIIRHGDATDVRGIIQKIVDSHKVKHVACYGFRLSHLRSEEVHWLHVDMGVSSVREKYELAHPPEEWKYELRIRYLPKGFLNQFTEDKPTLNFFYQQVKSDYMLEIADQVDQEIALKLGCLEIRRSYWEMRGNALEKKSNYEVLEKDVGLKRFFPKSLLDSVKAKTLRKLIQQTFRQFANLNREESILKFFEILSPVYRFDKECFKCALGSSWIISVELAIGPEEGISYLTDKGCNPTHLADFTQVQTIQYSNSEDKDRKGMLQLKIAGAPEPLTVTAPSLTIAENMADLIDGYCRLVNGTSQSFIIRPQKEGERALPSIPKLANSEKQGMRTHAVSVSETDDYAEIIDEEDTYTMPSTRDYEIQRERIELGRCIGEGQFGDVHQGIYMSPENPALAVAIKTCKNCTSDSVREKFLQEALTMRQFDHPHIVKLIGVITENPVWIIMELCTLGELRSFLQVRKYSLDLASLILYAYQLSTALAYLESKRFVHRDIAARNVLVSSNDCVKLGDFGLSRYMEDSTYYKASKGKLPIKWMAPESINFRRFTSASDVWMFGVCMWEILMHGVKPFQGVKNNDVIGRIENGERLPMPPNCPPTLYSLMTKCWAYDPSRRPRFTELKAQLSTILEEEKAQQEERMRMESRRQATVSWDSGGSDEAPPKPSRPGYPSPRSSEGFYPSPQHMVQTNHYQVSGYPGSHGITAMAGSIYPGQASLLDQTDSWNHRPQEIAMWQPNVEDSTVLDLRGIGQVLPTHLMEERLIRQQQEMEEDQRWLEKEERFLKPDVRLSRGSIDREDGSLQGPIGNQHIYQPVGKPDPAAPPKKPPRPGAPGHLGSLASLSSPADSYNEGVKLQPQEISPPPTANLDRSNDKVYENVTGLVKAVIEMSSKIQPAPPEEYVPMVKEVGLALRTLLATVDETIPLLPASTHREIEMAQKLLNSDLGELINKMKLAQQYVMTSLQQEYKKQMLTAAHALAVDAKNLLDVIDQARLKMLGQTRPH
row,Compound,composite z-score
1,COCCOC(=O)N1C(=O)[C@@]2(c3cc(C#CCNC(N)=O)ccc31)[C@H](c1ccc(OCCO)cc1)N1[C@H](c3ccccc3)[C@H](c3ccccc3)OC(=O)[C@H]1[C@@H]2C(=O)NC[C@H](O)c1ccccc1,0.445
2,C=C[C@@H](C)[C@H](O)c1ccc(OCCO)cc1,-0.232
3,CC(=O)N1CC(C(O)C2C=CC3C(=O)NC(=O)C3N2Nc2ccc(Cl)cc2Cl)c2ccccc21 (configuration not stated),-0.416
4,Nc1cc(Br)ccc1C(=O)O,0.5
5,C=C(CCCC)/C(=C/C[C@H](OC(C)=O)c1ccc(OCCO)cc1)c1cc(C(=O)OC)ccc1OC,0.667
6,C=C(COC)/C(=C/C[C@H](OC(C)=O)c1cccc(OCCO)c1)c1cnc2ccccc2c1,-0.105
7,C=CCNC(=O)[C@H]1[C@@H]2C(=O)O[C@@H](c3ccccc3)[C@@H](c3ccccc3)N2[C@@H](c2ccc(OCCO)cc2)[C@]12C(=O)N(C(=O)OCCOC)c1ccc(C#Cc3ccc(OC)cc3)cc12,0.0069

# Source: PubChem BioAssay
